# Test results published in paper PMC5540273 (PLoS ONE, 2017).
# Tested on: TNIK
# Details: concentration: 1 μM, replicates: in singlicate; n = 1
# 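Further: KINOMEscan kinase panel screen.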
row,SMILES,%Inh [%]
1,CS(=O)(=O)c1ccc(-c2c(-c3ncn[nH]3)sc(N3CCOCC3)c2C#N)cc1,20
2,CCn1c(-c2cccnc2O)nc2cnccc21 [SB-736715],0
3,Cc1cc(-c2ccc3c(c2)CC[C@@H](N[C@@H](C)c2ccccc2)C3)cnc1N.Cl [GW412617],45
4,COc1ccccc1CNC(=O)c1cc(C(=O)c2ccccc2C)c[nH]1 [GSK364507],0
5,Cc1cccc(-c2nc(-c3ccc(S(C)(=O)=O)cc3)sc2-c2ccnc(NCCc3ccccc3)c2)c1,10
6,CC(=O)Nc1nc2cnc(Nc3cc(NC(=O)c4cccc(CCC#N)c4)ccc3C)nc2s1,7
7,Cc1cccc(-c2nc(C)cc(Nc3ccncc3)n2)n1 [GSK257997],0
8,CS(=O)(=O)c1ccc(-c2nc3n(c2-c2ccncc2)CCC3)cc1 [SKF-105942],0
9,Cl.c1ccc(-c2n[nH]cc2-c2ccnc(-c3ccc(CN4CCOCC4)cc3)c2)nc1 [GW776245],30
10,Nc1ncnc2[nH]c(-c3ccccc3)nc12 [AH5015],1
11,O=C(O)COc1ncnc2cc(-c3ccc4[nH]ncc4c3)sc12,10
12,COc1cc2ncn(-c3cc(OCC4CCCO4)c(C(N)=O)s3)c2cc1OC (stereo not shown) [GSK204607],27
13,Cc1ccc(NC(=O)Nc2cc(C(C)(C)C)nn2-c2ccccc2)cc1 [GSK1014915],0
14,Cc1cccc(-c2nc(Nc3ccc4[nH]ncc4c3)c3ccccc3n2)n1 [GW857175],4
15,CC(C)(C)c1ccc(C(=O)Nc2cn3cc(Cl)ccc3n2)cc1,4
16,Cn1cncc1-c1ccc2ncnc(Nc3ccc(OCc4ccccc4)cc3)c2c1 [GW320571],0
17,O=C(Nc1n[nH]c2nc(-c3nccs3)c(Br)cc12)C1CC1 [SB-742251],0
18,CN1C(=O)C(Nc2ccc(Cl)c(C(=O)O)c2)=C(c2ccc(Cl)cc2)C1=O [SB-404290],13

row,SMILES,%Inh [%]
1,Cc1cc(N2Cc3ccccc3C2)nc(Nc2ccc(S(=O)(=O)N3CCOCC3)cc2)n1.Cl [GSK1669917],0
2,CN(C)CCN(C)C(=O)c1cc(-c2ccncc2)c(-c2ccc(Cl)c(O)c2)o1.Cl.Cl [SB-710397],51
3,Cc1csc(-c2nc(Nc3ccncc3)c3ccccc3n2)n1 [GW869640],50
4,Cc1ccc(NC(=O)Nc2cccc(Cl)c2)cc1-c1ccc(C(=O)Nc2ccncc2)cc1 [GSK1398468],0
5,O=C(Nc1n[nH]c2cc(-c3cccc(F)c3F)ccc12)C1CC1 [SB-733894],72
6,O=C(Nc1ccccc1)Nc1cccc(Oc2ccc3nccn3n2)c1,7
7,Cl.O=C(Nc1cccc(-c2nn3ncccc3c2-c2ccnc(Nc3cccnc3)n2)c1)c1c(F)cccc1F [GSK312879],1
8,O=C(Nc1n[nH]c2nc(-c3nccs3)c(Br)cc12)C1CCCC1 [SB-742609],1
9,COc1cc(Nc2nccc(N3CCC(NC(=O)Nc4cc(C)ccc4C)C3)n2)cc(OC)c1OC (stereo not shown) [GSK1379762],0
10,COc1cc2nccc(Nc3ccc(NC(=O)c4ccc(C)cc4)c(O)c3)c2cc1OC.Cl [GW440132],0
11,O=C(Nc1ccc2c(c1)OCO2)NC1CCN(c2ccnc(Nc3ccc(F)cc3)n2)C1 (stereo not shown) [GSK1379724],0
12,O=C1NC(=O)C(N2CCc3ccccc32)=C1c1ccccc1Cl [SB-373598],5
13,Fc1cccc(COc2nnc(-c3ccc4c(c3)CCO4)o2)c1,14
14,Cc1cccc(-c2nc(Nc3cccc(C(N)=O)c3)c3ccccc3n2)n1 [GW876019],2
15,Cc1c(O)cccc1Nc1ccnc2ccc(C(F)(F)F)cc12.Cl [GW466413],0
16,COc1ccc(Nc2nccc(-c3cccc(NC(=O)c4cc5cc(F)ccc5[nH]4)c3)n2)cc1 [GSK1229782],84
17,Cc1cc(NCC(c2ccccc2)c2ccccc2)nc(NCc2ccc(C(F)(F)F)cc2)n1 [GW497681],0

# Tested on: TNK1
# Details: concentration: 1 μM, replicates: in singlicate; n = 1
row,SMILES,%Inh [%]
1,CS(=O)(=O)c1ccc(-c2c(-c3ncn[nH]3)sc(N3CCOCC3)c2C#N)cc1,55
2,CCn1c(-c2cccnc2O)nc2cnccc21 [SB-736715],8
3,Cc1cc(-c2ccc3c(c2)CC[C@@H](N[C@@H](C)c2ccccc2)C3)cnc1N.Cl [GW412617],0
4,COc1ccccc1CNC(=O)c1cc(C(=O)c2ccccc2C)c[nH]1 [GSK364507],0
5,Cc1cccc(-c2nc(-c3ccc(S(C)(=O)=O)cc3)sc2-c2ccnc(NCCc3ccccc3)c2)c1,0
6,CC(=O)Nc1nc2cnc(Nc3cc(NC(=O)c4cccc(CCC#N)c4)ccc3C)nc2s1,0
7,Cc1cccc(-c2nc(C)cc(Nc3ccncc3)n2)n1 [GSK257997],0
8,CS(=O)(=O)c1ccc(-c2nc3n(c2-c2ccncc2)CCC3)cc1 [SKF-105942],0
9,Cl.c1ccc(-c2n[nH]cc2-c2ccnc(-c3ccc(CN4CCOCC4)cc3)c2)nc1 [GW776245],42
10,Nc1ncnc2[nH]c(-c3ccccc3)nc12 [AH5015],0
11,O=C(O)COc1ncnc2cc(-c3ccc4[nH]ncc4c3)sc12,0
12,COc1cc2ncn(-c3cc(OCC4CCCO4)c(C(N)=O)s3)c2cc1OC (stereo not shown) [GSK204607],0
13,Cc1ccc(NC(=O)Nc2cc(C(C)(C)C)nn2-c2ccccc2)cc1 [GSK1014915],0
14,Cc1cccc(-c2nc(Nc3ccc4[nH]ncc4c3)c3ccccc3n2)n1 [GW857175],0
15,CC(C)(C)c1ccc(C(=O)Nc2cn3cc(Cl)ccc3n2)cc1,30
16,Cn1cncc1-c1ccc2ncnc(Nc3ccc(OCc4ccccc4)cc3)c2c1 [GW320571],0
17,O=C(Nc1n[nH]c2nc(-c3nccs3)c(Br)cc12)C1CC1 [SB-742251],0
18,CN1C(=O)C(Nc2ccc(Cl)c(C(=O)O)c2)=C(c2ccc(Cl)cc2)C1=O [SB-404290],13

row,SMILES,%Inh [%]
1,Cc1cc(N2Cc3ccccc3C2)nc(Nc2ccc(S(=O)(=O)N3CCOCC3)cc2)n1.Cl [GSK1669917],0
2,CN(C)CCN(C)C(=O)c1cc(-c2ccncc2)c(-c2ccc(Cl)c(O)c2)o1.Cl.Cl [SB-710397],2
3,Cc1csc(-c2nc(Nc3ccncc3)c3ccccc3n2)n1 [GW869640],21
4,Cc1ccc(NC(=O)Nc2cccc(Cl)c2)cc1-c1ccc(C(=O)Nc2ccncc2)cc1 [GSK1398468],0
5,O=C(Nc1n[nH]c2cc(-c3cccc(F)c3F)ccc12)C1CC1 [SB-733894],10
6,O=C(Nc1ccccc1)Nc1cccc(Oc2ccc3nccn3n2)c1,23
7,Cl.O=C(Nc1cccc(-c2nn3ncccc3c2-c2ccnc(Nc3cccnc3)n2)c1)c1c(F)cccc1F [GSK312879],49
8,O=C(Nc1n[nH]c2nc(-c3nccs3)c(Br)cc12)C1CCCC1 [SB-742609],2
9,COc1cc(Nc2nccc(N3CCC(NC(=O)Nc4cc(C)ccc4C)C3)n2)cc(OC)c1OC (stereo not shown) [GSK1379762],14
10,COc1cc2nccc(Nc3ccc(NC(=O)c4ccc(C)cc4)c(O)c3)c2cc1OC.Cl [GW440132],26
11,O=C(Nc1ccc2c(c1)OCO2)NC1CCN(c2ccnc(Nc3ccc(F)cc3)n2)C1 (stereo not shown) [GSK1379724],16
12,O=C1NC(=O)C(N2CCc3ccccc32)=C1c1ccccc1Cl [SB-373598],3
13,Fc1cccc(COc2nnc(-c3ccc4c(c3)CCO4)o2)c1,0
14,Cc1cccc(-c2nc(Nc3cccc(C(N)=O)c3)c3ccccc3n2)n1 [GW876019],5
15,Cc1c(O)cccc1Nc1ccnc2ccc(C(F)(F)F)cc12.Cl [GW466413],0
16,COc1ccc(Nc2nccc(-c3cccc(NC(=O)c4cc5cc(F)ccc5[nH]4)c3)n2)cc1 [GSK1229782],0
17,Cc1cc(NCC(c2ccccc2)c2ccccc2)nc(NCc2ccc(C(F)(F)F)cc2)n1 [GW497681],0
